Laboratory results taken from PubChem BioAssay (NCI).
The panel holds about 79,000 compounds, 15% with a hit somewhere; the sample as a whole holds those more often. Calls of active or inactive are those of the source. Cut-off read from the data, not from the text of the source: active = growth inhibition above about 70%; inactive = the rest. Where a SMILES comes first, the peptide text is derived from it.

Tests used:
[1] = NCI Yeast Anticancer Drug Screen. Data for the rad50 strain (AID 155);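 note: 0% = growth of vehicle-only cultures of the same strain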; settings: S. cerevisiae rad50 strain growth inhibition; at 50.0 µM; hits give high values
Summary of the method: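 Readout: growth inhibition relative to vehicle-treated cultures. Compound exposure was carried out in a genetically defined yeast strain deficient in DNA damage repair.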

[2] = NCI Yeast Anticancer Drug Screen. Data for the mec2-1 strain (AID 157); settings: S. cerevisiae mec2-1 strain, at 50.0 µM, hits give high values
Summary of the method: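 Mutant yeast (mec2-1) grown with compound; growth inhibition relative to vehicle control reported.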

[3] = NCI Yeast Anticancer Drug Screen. Data for the sgs1 mgt1 strain (AID 161);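 note: 0% = growth of cultures given vehicle only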; settings: S. cerevisiae sgs1 mgt1 strain, at 50.0 µM, hits give high values
Summary of the method: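 Growth of a repair-deficient yeast mutant was monitored after compound treatment and expressed as inhibition relative to vehicle-treated cultures.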

[4] = NCI Yeast Anticancer Drug Screen. Data for the cln2 rad14 strain (AID 165);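 note: 0% = growth equal to vehicle treated cultures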; settings: S. cerevisiae cln2 rad14 strain, at 50.0 µM, hits give high values
Summary of the method: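 Readout is yeast growth inhibition versus vehicle-treated controls, using a strain with cln2 and rad14 alterations exposed to compound.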

[5] = NCI Yeast Anticancer Drug Screen. Data for the bub3 strain (AID 167); settings: S. cerevisiae bub3 mutant strain, at 50.0 µM, hits give high values
Summary of the method: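 Readout: yeast growth inhibition, expressed relative to vehicle-only wells. The test organism is a mutant strain from a panel with lesions in DNA repair or checkpoint genes.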

[6] = NCI Yeast Anticancer Drug Screen. Data for the mlh1 rad18 strain (AID 175); settings: S. cerevisiae mlh1 rad18 strain growth inhibition; at 50.0 µM; hits give high values
Summary of the method: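 Genetically defined yeast (DNA repair-deficient) exposed to compounds; growth inhibition determined relative to vehicle.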

Measured: growth inhibition

Cc1ccc(S(=O)(=O)N2CCC(C(=O)N3CCCC3)(c3cccc(C)c3)CC2)cc1
inactive: [1] -55.5% | [2] -35.4% | [3] -46.4% | [4] 0.1% | [5] -38.5% | [6] -43.1%

COc1cc2c(-c3cc(OC)c(OC)c(OC)c3)cc(C)[n+](C)c2cc1OC
inactive: [1] 6.25% | [2] -9.2% | [3] -2.3% | [4] -15% | [5] -13.3% | [6] 1.8%

Nc1c2ccccc2nc2ccc3c(=O)cc(-c4ccccc4)oc3c12
inactive: [1] 20.6% | [2] 18.9% | [3] -12.1% | [4] 22.1% | [5] 11.1% | [6] -73%

NC(CCCCn1nnc2c(=O)[nH]cnc21)C(=O)O (stereo not given)
inactive: [1] -12.3% | [2] -26.2% | [3] 6% | [4] -36.9% | [5] 7.1% | [6] -15.6%

O=C(NC(=O)c1ccccc1[N+](=O)[O-])Nc1ccc(Oc2ncc(Cl)cn2)c(C(F)(F)F)c1
inactive: [1] 17.1% | [2] -23.6% | [3] 7.4% | [4] -17.1% | [5] 0.5% | [6] -54.6%

COc1ccc2c(c1OC)C1=NCCc3cc4c(cc3C1(OC)C2=O)OCO4 (stereo not given)
inactive: [1] -7.15% | [2] 0.75% | [3] 7.05% | [4] 16.8% | [5] 13.7% | [6] -1.2%

c1ccc2c(c1)C1CCCCCC21N1CCOCC1 (stereo not given)
inactive: [1] 18% | [2] 1.05% | [3] -14.4% | [4] -5.45% | [5] -30.4% | [6] 7.6%

O=c1cc(NCc2cccc3ccccc23)[nH]c(=O)[nH]1
inactive: [1] 4.45% | [2] 24.1% | [3] -5.25% | [4] -10.1% | [5] -0.75% | [6] -7.1%

CCOC(=O)Nc1ccc([N+](=O)[O-])cc1[N+](=O)[O-]
inactive: [1] 15.9% | [2] -0.45% | [3] 16.2% | [4] 14.8% | [5] 8.6% | [6] 13.2%

CCC1CCCC1=O (stereo not given)
inactive: [1] -8.75% | [2] -10.1% | [3] -9.9% | [4] 8.6% | [5] 10.4% | [6] -8.55%

O=C(COc1ccc(Cl)cc1)Nc1ccccc1Br
inactive: [1] 11% | [2] 12.1% | [3] 7.35% | [4] 9% | [5] 33.7% | [6] -4.55%

CCC1(C#N)N=C(c2ccccc2)c2ccccc2N1C(=O)Oc1ccccc1 (stereo not given)
inactive: [1] 3.65% | [2] 2.65% | [3] -9.7% | [4] -15.7% | [5] 11.1% | [6] 19.6%

CC1=C(C(=O)Nc2ccccc2)C(c2ccccc2)C(C(=O)Nc2ccccc2)=C(C)N1
inactive: [1] 4.2% | [2] 2.55% | [3] 14.5% | [4] 18.4% | [5] 0.55% | [6] 22.4%

CCC(C)C(N)C(=O)NC(C(=O)O)C(C)C (stereo not drawn) (H-Ile-Val-OH; configuration not given here)
inactive: [1] -32.4% | [2] -13.6% | [3] -0.2% | [4] -41.9% | [5] -0.25% | [6] -0.4%

O=C(Nc1ccc(Cl)c(Cl)c1)C(Cl)Cl
inactive: [1] 23.5% | [2] 15.1% | [3] 50.5% | [4] 30.2% | [5] 39.1% | [6] 10.3%

Cc1c(Cl)c(C)c(Cc2c(C)c(Cl)c(C)c(Cl)c2O)c(O)c1Cl
inactive: [1] -4.7% | [2] -40.4% | [3] -20.6% | [4] -11.7% | [5] -5.2% | [6] -5.9%

COc1ccc(COC=O)cc1
inactive: [1] 21.8% | [2] -5.1% | [3] -0.8% | [4] 1.55% | [5] 11.3% | [6] 24.4%

COc1ccccc1NC(N)=S
inactive: [1] -9.1% | [2] -8.5% | [3] 5.65% | [4] 3.25% | [5] -4% | [6] -26.9%

OCCSc1ccc(Cl)cc1
inactive: [1] 14.4% | [2] 25.9% | [3] 5.95% | [4] -31.5% | [5] 12.8% | [6] 27.5%

O=C(CCC1CCCCC1)OC1CCCC1
inactive: [1] 12% | [2] -4.45% | [3] -2.7% | [4] -5.1% | [5] -2.3% | [6] 24.3%

O=C(Nc1ccc(C2=NCCN2)c(O)c1)c1ccc(C(=O)Nc2ccc(C3=NCCN3)c(O)c2)cc1
inactive: [1] 32.6% | [2] 3.95% | [3] 23.2% | [4] 36.2% | [5] 7.5% | [6] 28.6%

O=C(OCc1ccccc1)c1ccccc1
inactive: [1] 18.9% | [2] 3.05% | [3] 10.8% | [4] -13.3% | [5] 28.1% | [6] 51.9%

CN(C)CCOC(=O)c1cccc(CCl)c1
inactive: [1] 15.9% | [2] 6.3% | [3] 5.75% | [4] 44.4% | [5] 25.4% | [6] 7.95%

CN(C)c1ccc(/C=N/NC(=O)c2ccc(N)cc2)cc1
inactive: [1] 1.35% | [2] 5.15% | [3] -12.7% | [4] -12.4% | [5] -2.4% | [6] 14.3%

Nc1ccc(Cl)cc1C(=O)N1CCN(c2ccc([N+](=O)[O-])cn2)CC1
inactive: [1] 33.5% | [2] 16.2% | [3] 51.4% | [4] 36.1% | [5] 42.9% | [6] 18.8%

O=C1NCCCCC1CC/C=C/c1ccccc1 (stereo not given)
inactive: [1] -13.7% | [2] -23.2% | [3] -3.7% | [4] -9.6% | [5] 32.5% | [6] -5.85%

COc1cc(-c2c(C)oc(C)c2C(C)=O)ccc1OCc1ccccc1
inactive: [1] 9.6% | [2] -1.95% | [3] -9.1% | [4] 11.8% | [5] 14.8% | [6] 14.4%

CC(=O)N(C(C)=O)C1=C(c2ccccc2)C(=O)c2ccccc21
inactive: [1] 13.2% | [2] 22.2% | [3] 14% | [4] -0.75% | [5] -2.95% | [6] 40.1%

COc1ccc(OC)c2c(Nc3ccc(S(=O)(=O)O)c4cc(S(=O)(=O)O)cc(S(=O)(=O)O)c34)cc(C)nc12
inactive: [1] 2.5% | [2] -6.4% | [3] 9.25% | [4] 3.1% | [5] 6.8% | [6] 10.9%

C/C(=N/NC(N)=O)C1C2CC3C(C2Cl)C31 (stereo not given)
inactive: [1] 21.4% | [2] -15.3% | [3] -15.1% | [4] -30.6% | [5] 4.7% | [6] -2.4%

COc1ccc2c3c(n(Cc4ccccc4)c(=O)c2c1)-c1cc(OC)c(OC)cc1C3C (stereo not given)
inactive: [1] 36.1% | [2] -21.7% | [3] -1.25% | [4] -26.6% | [5] -20.4% | [6] 23.1%

c1ccc2cc(Nc3ccc(Nc4ccc5ccccc5c4)cc3)ccc2c1
inactive: [1] 0.25% | [2] 4.4% | [3] 12.3% | [4] 14.7% | [5] 27.2% | [6] 2.6%

NC(=O)Nc1ccc2[nH]c(=O)c3ccccc3c2c1
inactive: [1] 7.4% | [2] -3.35% | [3] 17.2% | [4] 0.6% | [5] -7.15% | [6] 1.45%

O=C(Nc1ccc2c(O)c(N=Nc3ccc(N=Nc4ccc(S(=O)(=O)O)cc4)cc3)c(S(=O)(=O)O)cc2c1)c1ccccc1
inactive: [1] 18.9% | [2] -5.8% | [3] 2.9% | [4] -9.1% | [5] 8.8% | [6] 14.7%

c1ccc(N/N=C2/CSCc3ccccc32)cc1
inactive: [2] 68.8%
active: [1] 93.2% | [3] 91.5% | [4] 74.2% | [5] 80.8% | [6] 94.4%

COc1ccc(/C=N/Nc2nc(C)c3c(n2)Nc2ccccc2NC3=O)cc1
inactive: [1] -15.2% | [2] 10.2% | [3] 3.55% | [4] -1.95% | [5] -1.45% | [6] -19.8%

COc1cc2c(c3c1c(=O)c1ccccc1n3C)C=CC1(CCCCC1)O2
inactive: [1] -12.4% | [2] -19.6% | [6] -7.4%
active: [3] 91% | [4] 86.5% | [5] 87.5%

CCOCC/C(=N\Nc1ccc([N+](=O)[O-])cc1[N+](=O)[O-])c1ccccc1
inactive: [1] 19.8% | [2] 5.85% | [3] 11.2% | [4] 19.6% | [5] 30% | [6] 9.55%

C=C(C)C(=O)OCC(O)C[N+](C)(C)C (stereo not given)
inactive: [1] 0.35% | [2] -15.8% | [3] 2.9% | [4] 11.2% | [5] 5.1% | [6] 4.3%

CCOC(=O)c1cn(Cc2ccccc2)c(=O)n1Cc1ccccc1
inactive: [1] 36% | [2] 23.3% | [3] 23.5% | [4] -2.4% | [5] 42.5% | [6] 56.1%
